Experimental data taken from PubChem BioAssay (EPA / NIEHS).
Values joined by “and” are separate entries in the source; they are usually repeats but may differ in a detail not shown here. Equal values may be shown once. Inconclusive results are not listed. The source holds several records for some structures; these can differ, active in one and inactive in another. Active and inactive are the calls of the source. Rule for the calls, unless noted: active = hit-call score of the fitted dose curve at least 0.9, where 1 is the maximum; inconclusive = response in the unintended direction; inactive = score below 0.9.

Tests used:
[1] = ATG_TGFb_CIS: Attagene CIS-FACTORIAL HepG2 Assay for human Transforming Growth Factor (TGF) (AID 2282967; active = hit-call score of the fitted dose curve at least 0.9, where 1 is the maximum; inactive = score below 0.9); details: HepG2 Attagene CIS TGFb reporter, mRNA transcription; actives raise or lower the signal
Summary of the method: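 Cells were dosed for 24 hours, after which total RNA was reverse-transcribed and reporter sequences amplified, labeled and sized by capillary electrophoresis. Activity was fitted in both directions against DMSO.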

[2] = ATG_VDRE_CIS: Attagene CIS-FACTORIAL HepG2 Assay for human Vitamin D Receptor Element (VDRE) (AID 2282968; active = hit-call score of the fitted dose curve at least 0.9, where 1 is the maximum; inactive = score below 0.9); details: HepG2 VDRE cis-reporter transcription, actives raise or lower the signal
Summary of the method: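 In transiently transfected HepG2 liver cells, gain or loss of reporter mRNA after 24 h exposure is scored relative to DMSO, using fluorescence detection by capillary electrophoresis of RT-PCR products.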

[3] = target: X-box-binding protein 1 (Homo sapiens) (UniProt P17861); assay: ATG_Xbp1_CIS: Attagene CIS-FACTORIAL HepG2 Assay for human X-box Binding Protein 1 (XBP1) (AID 2282972; active = hit-call score of the fitted dose curve at least 0.9, where 1 is the maximum; inactive = score below 0.9); details: HepG2 XBP1 cis-element reporter, Attagene multiplex; actives raise or lower the signal
Sequence of X-box-binding protein 1 (Homo sapiens) (P17861 whole entry, looked up): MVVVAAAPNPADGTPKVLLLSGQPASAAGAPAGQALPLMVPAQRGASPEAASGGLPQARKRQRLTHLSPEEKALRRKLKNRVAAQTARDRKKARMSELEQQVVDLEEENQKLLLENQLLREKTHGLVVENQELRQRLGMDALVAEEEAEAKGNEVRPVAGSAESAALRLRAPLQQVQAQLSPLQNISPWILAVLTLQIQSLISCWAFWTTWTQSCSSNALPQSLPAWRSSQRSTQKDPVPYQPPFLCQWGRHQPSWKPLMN
Summary of the method: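 HepG2, transient MRTU transfection (cis-promoter driven), 24 h compound exposure. Total RNA → oligo(dT) RT → PCR → 6-FAM labeling → HpaI cut → CE. Bidirectional fit vs DMSO.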

[4] = ATG_M_19_TRANS: Attagene TRANS-FACTORIAL HepG2 Assay for M19 Transcription Factor (Internal Marker) (AID 2282974); details: HepG2 Attagene TRANS-FACTORIAL M19 internal marker reporter
Summary of the method: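 Cells: human HepG2, transiently transfected with multiplexed reporter transcription units. Exposure: 24 h. Detection: RT-PCR of reporter mRNA with capillary electrophoresis. Analysis: gain-of-signal vs DMSO.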

[5] = ATG_GAL4_TRANS: Attagene TRANS-FACTORIAL HepG2 Assay for GAL4 (Internal Marker) (AID 2282976); details: HepG2 Attagene TRANS GAL4 internal marker reporter
Summary of the method: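 HepG2 cells transiently transfected with multiplexed GAL4-UAS reporter constructs were dosed for 24 h. Reporter mRNA was measured by RT-PCR, 6-FAM primer extension, HpaI digestion and capillary electrophoresis, and gain of signal was fitted relative to DMSO.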

[6] = target: Glucocorticoid receptor (Homo sapiens) (UniProt P04150); assay: ATG_GR_TRANS: Attagene TRANS-FACTORIAL HepG2 Assay for human Glucocorticoid Receptor (GR) (AID 2282978); details: HepG2 Attagene TRANS GR reporter, mRNA transcription;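 note: activators score as hits since higher reporter transcript over DMSO is fitted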
Sequence of Glucocorticoid receptor (Homo sapiens) (P04150 whole entry, looked up, the tested form may be a part): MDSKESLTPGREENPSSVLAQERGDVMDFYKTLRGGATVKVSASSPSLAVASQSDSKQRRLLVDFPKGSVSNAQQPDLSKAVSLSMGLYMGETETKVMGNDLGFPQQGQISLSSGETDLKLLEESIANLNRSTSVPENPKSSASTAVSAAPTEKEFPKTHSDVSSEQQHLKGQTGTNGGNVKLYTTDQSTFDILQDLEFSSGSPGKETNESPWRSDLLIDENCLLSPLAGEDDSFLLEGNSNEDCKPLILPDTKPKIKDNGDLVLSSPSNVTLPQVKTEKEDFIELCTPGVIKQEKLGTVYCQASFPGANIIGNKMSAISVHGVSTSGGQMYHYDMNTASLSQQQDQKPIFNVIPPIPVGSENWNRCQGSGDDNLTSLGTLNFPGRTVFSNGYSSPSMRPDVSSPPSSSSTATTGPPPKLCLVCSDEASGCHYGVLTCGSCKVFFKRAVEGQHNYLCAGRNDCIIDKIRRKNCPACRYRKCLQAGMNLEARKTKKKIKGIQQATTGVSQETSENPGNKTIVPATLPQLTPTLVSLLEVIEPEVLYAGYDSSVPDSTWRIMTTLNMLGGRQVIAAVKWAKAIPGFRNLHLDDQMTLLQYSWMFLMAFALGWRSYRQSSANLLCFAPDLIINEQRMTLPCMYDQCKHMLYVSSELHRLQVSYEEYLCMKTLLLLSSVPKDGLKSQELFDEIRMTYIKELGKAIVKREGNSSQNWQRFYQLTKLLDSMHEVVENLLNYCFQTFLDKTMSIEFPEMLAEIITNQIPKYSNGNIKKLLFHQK
Summary of the method: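 In this trans-factorial format, exogenous NR-GAL4 chimeric proteins in transfected HepG2 cells regulate GAL4-UAS reporter transcription. After 24 h treatment, reporter mRNA induction relative to DMSO is read by RT-PCR and capillary electrophoresis.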

[7] = target: Nuclear receptor subfamily 1 group I member 3 (Homo sapiens) (UniProt Q14994); assay: ATG_CAR_TRANS: Attagene TRANS-FACTORIAL HepG2 Assay for human Constitutive Androstane Receptor (CAR) (AID 2282969); details: HepG2 Attagene TRANS-FACTORIAL CAR reporter;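 note: activators raise reporter mRNA above DMSO so AC50 marks induction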
Sequence of Nuclear receptor subfamily 1 group I member 3 (Homo sapiens) (Q14994 whole entry, looked up, the tested form may be a part): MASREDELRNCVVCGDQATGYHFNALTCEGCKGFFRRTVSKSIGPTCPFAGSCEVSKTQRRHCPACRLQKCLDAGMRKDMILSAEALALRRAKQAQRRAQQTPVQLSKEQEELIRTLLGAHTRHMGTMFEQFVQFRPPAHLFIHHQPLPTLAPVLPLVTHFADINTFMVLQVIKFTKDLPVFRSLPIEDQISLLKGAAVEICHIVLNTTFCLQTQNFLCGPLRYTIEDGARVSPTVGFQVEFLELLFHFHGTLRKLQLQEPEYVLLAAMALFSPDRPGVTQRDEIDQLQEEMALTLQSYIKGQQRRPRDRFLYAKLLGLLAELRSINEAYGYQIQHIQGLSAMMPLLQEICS
Summary of the method: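 Readout is reporter mRNA induction, quantified by fluorescent primer extension and capillary electrophoresis after RT-PCR. Cells were HepG2 transiently carrying chimeric NR-Gal4 constructs with GAL4-UAS reporters, treated for 24 h; activity scored upward from DMSO.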

[8] = target: Estrogen receptor (Homo sapiens) (UniProt P03372); assay: ATG_ERa_TRANS: Attagene TRANS-FACTORIAL HepG2 Assay for human Estrogen Receptor alpha (ERa) (AID 2282970); details: HepG2 Attagene TRANS ERa GAL4 reporter, mRNA
Sequence of Estrogen receptor (Homo sapiens) (P03372 whole entry, looked up, the tested form may be a part): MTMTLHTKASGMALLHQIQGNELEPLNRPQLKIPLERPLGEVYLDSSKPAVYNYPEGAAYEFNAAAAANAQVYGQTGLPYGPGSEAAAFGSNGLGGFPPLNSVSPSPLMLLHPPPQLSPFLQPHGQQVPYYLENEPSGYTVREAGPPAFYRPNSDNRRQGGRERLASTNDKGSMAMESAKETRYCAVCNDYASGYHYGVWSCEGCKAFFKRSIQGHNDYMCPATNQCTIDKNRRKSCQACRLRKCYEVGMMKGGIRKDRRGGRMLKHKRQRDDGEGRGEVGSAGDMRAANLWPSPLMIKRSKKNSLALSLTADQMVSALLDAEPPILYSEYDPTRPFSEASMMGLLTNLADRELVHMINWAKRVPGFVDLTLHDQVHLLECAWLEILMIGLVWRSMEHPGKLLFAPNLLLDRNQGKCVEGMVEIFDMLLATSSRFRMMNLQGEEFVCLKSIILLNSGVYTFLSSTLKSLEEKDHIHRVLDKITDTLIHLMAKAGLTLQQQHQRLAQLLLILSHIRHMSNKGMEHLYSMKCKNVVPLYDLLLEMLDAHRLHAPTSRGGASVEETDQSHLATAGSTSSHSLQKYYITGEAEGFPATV
Summary of the method: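 HepG2 cells transiently transfected with multiplexed GAL4-UAS reporter units; ERa activity read via exogenous chimeric NR-Gal4 protein. After 24 hour compound exposure, reporter mRNA measured by RT-PCR with 6-FAM labelling and capillary electrophoresis; gain-of-signal fitted relative to DMSO.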

[9] = target: Steroid hormone receptor ERR1 (Homo sapiens) (UniProt P11474); assay: ATG_ERRa_TRANS: Attagene TRANS-FACTORIAL HepG2 Assay for human Estrogen-Related Receptor alpha (ERRa) (AID 2282971); details: HepG2 Attagene TRANS reporter, ERRa transactivation
Sequence of Steroid hormone receptor ERR1 (Homo sapiens) (P11474 whole entry, looked up, the tested form may be a part): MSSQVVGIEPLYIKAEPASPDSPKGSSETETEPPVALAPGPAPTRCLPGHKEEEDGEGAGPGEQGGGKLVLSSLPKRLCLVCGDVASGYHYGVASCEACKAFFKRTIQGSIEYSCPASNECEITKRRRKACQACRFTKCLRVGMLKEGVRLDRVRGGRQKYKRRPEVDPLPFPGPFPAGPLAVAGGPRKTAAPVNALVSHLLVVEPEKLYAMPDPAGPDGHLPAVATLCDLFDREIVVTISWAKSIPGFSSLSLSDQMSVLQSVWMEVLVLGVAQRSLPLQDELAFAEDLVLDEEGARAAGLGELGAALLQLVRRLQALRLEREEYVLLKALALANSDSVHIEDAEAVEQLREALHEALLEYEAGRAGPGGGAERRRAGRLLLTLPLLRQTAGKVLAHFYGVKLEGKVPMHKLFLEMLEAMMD
Summary of the method: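 HepG2 cells transiently transfected with multiplexed GAL4-UAS reporter units reading chimeric ERRa-Gal4 activity; 24 h compound exposure. Reporter mRNA measured by RT-PCR, 6-FAM labelling, HpaI digest and capillary electrophoresis; gain of signal fitted versus DMSO baseline.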

[10] = target: Estrogen-related receptor gamma (Homo sapiens) (UniProt P62508); assay: ATG_ERRg_TRANS: Attagene TRANS-FACTORIAL HepG2 Assay for human Estrogen-Related Receptor gamma (ERRg) (AID 2282977); details: HepG2 Attagene TRANS reporter, ERRg transactivation;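 note: hits increase reporter signal over DMSO so potencies reflect activators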
Sequence of Estrogen-related receptor gamma (Homo sapiens) (P62508 whole entry, looked up, the tested form may be a part): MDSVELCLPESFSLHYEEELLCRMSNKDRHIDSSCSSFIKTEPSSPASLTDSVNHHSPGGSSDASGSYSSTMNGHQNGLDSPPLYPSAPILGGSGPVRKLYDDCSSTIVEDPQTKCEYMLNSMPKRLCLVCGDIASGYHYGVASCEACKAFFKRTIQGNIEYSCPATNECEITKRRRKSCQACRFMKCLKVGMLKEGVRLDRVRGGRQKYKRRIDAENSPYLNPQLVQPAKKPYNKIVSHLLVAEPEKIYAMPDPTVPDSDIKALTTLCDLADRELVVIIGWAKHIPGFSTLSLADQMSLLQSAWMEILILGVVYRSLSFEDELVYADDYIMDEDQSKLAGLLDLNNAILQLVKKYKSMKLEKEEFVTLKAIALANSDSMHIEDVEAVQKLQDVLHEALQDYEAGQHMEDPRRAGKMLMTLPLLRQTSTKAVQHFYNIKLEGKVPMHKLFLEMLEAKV
Summary of the method: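 Transient HepG2 transfectants, 24 h compound exposure, GAL4-UAS reporter mRNA by RT-PCR/6-FAM labelling/capillary electrophoresis; positive direction vs DMSO.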

Structure (SMILES)	outcome [1]	AC50 [2]	outcome [2]	outcome [3]	outcome [4]	outcome [5]	outcome [6]	outcome [7]	outcome [8]	AC50 [1]	AC50 [8]	outcome [9]	AC50 [3]	outcome [10]
C[C@]12CC[C@@H]3c4ccc(O)cc4CC[C@H]3[C@@H]1C[C@@H](O)[C@@H]2O	inactive	27.1 µM (active)	inactive	inactive	inactive	inactive	inactive							
CCCCCCCCCCCCCCCC(=O)OC	inactive		inactive	inactive	inactive	inactive		inactive	inactive					
CCCCCCCCCCCC	inactive			inactive	inactive	inactive	inactive			124 µM (active)				
Nc1ccc(O)c(C(=O)O)c1	inactive		inactive	inactive	inactive			inactive			44.6 µM (active)	inactive		
C=COC(=O)C(C)(C)CCCCCC	inactive		inactive	inactive				inactive			41 µM (active)			
O=C(CC(=O)C(F)(F)C(F)(F)C(F)(F)F)c1cccs1	inactive	11 µM (active)	inactive		inactive		inactive		inactive			inactive	8.17 µM (active) and 32.9 µM (active)	inactive
CC(C)(C)c1ccc(O)c(O)c1	inactive			inactive	inactive	inactive	inactive	inactive		100 µM (active) and 46.6 µM (active) and 42.3 µM (active)				
CCCCCCc1ccc(N)cc1	inactive		inactive	inactive			inactive	inactive			11.6 µM (active)	inactive		
NC(=NCCCCCCN=C(N)/N=C(\N)Nc1ccc(Cl)cc1)/N=C(\N)Nc1ccc(Cl)cc1	inactive			inactive				inactive	inactive	0.0763 µM (active)				
C=CC(=O)OCCC(F)(F)C(F)(F)C(F)(F)C(F)(F)C(F)(F)C(F)(F)C(F)(F)C(F)(F)F	inactive		inactive	inactive	inactive			inactive			11 µM (active)	inactive		
CN(C)c1ccc(C(=C2C=CC(=[N+](C)C)C=C2)c2ccccc2)cc1	inactive	1.82 µM (active) and 1.3 µM (active)		inactive		inactive				1.85 µM (active)			1.94 µM (active)	inactive
O=c1cc(-c2ccccc2)oc2ccc3ccccc3c12	inactive		inactive	inactive	inactive			inactive	inactive		2.05 µM (active)			inactive
CCOCCOCC	inactive		inactive	inactive				inactive	inactive					
CN(CCO)S(=O)(=O)C(F)(F)C(F)(F)C(F)(F)C(F)(F)C(F)(F)C(F)(F)C(F)(F)C(F)(F)F	inactive		inactive	inactive	inactive	inactive	inactive	inactive	inactive			inactive		inactive
O=C1OC(=O)c2cc(-c3ccc4c(c3)C(=O)OC4=O)ccc21	inactive		inactive	inactive	inactive	inactive		inactive	inactive					
C/C=C/C(=O)C1=C(C)CCCC1(C)C	inactive	7.43 µM (active)				inactive	inactive	inactive	inactive			inactive	34.6 µM (active)	inactive
O=C(O)C(F)(F)OC(F)(F)C(F)(F)OC(F)(F)C(F)(F)OC(F)(F)C(F)(F)C(F)(F)C(F)(F)F	inactive	13.1 µM (active) and 30 µM (active)			inactive	inactive		inactive	inactive		26 µM (active)	inactive	41.2 µM (active) and 25.4 µM (active)	inactive
Cc1cccc2c1ccc1ccccc12	inactive		inactive	inactive	inactive		inactive	inactive			11.2 µM (active)	inactive		
c1cc2cccc3c4cccc5cccc(c(c1)c23)c54	inactive		inactive	inactive				inactive	inactive			inactive		inactive
C=Cc1ccc(O)c(OC)c1	inactive	44.7 µM (active)		inactive	inactive	inactive		inactive	inactive					
O=P(O)(O)CCC(F)(F)C(F)(F)C(F)(F)C(F)(F)C(F)(F)C(F)(F)C(F)(F)C(F)(F)F	inactive		inactive	inactive	inactive	inactive		inactive	inactive					
COc1cccc(O)c1	inactive		inactive	inactive	inactive	inactive		inactive	inactive					
Cc1cncc(C)c1	inactive		inactive	inactive	inactive			inactive	inactive			inactive		inactive
O=C1OC2(c3ccccc31)c1cc(I)c(O)c(I)c1Oc1c2cc(I)c(O)c1I	inactive	20.4 µM (active) and 23.8 µM (active) and 22 µM (active)		inactive	inactive	inactive		inactive		93.8 µM (active)				inactive
CCN(CCC#N)c1ccccc1	inactive		inactive	inactive	inactive	inactive		inactive	inactive					
COCN(COC)c1nc(N(COC)COC)nc(N(COC)COC)n1	inactive		inactive	inactive				inactive			49.3 µM (active)			
CCCCCCCCCCCCCCCCCC[N+](C)(C)Cc1ccccc1	inactive	50 µM (active)		inactive		inactive	inactive	inactive	inactive			inactive		inactive

Structure (SMILES)	outcome [1]	AC50 [2]	outcome [2]	outcome [3]	outcome [4]	outcome [5]	outcome [6]	outcome [7]	outcome [8]	AC50 [1]	AC50 [8]	outcome [9]	AC50 [3]	outcome [10]
Cc1cc(=O)oc2cc(O)ccc12	inactive	36 µM (active)	inactive	inactive	inactive			inactive			50.6 µM (active) and 53.8 µM (active)			
CC(C)CCOCCC(C)C	inactive		inactive	inactive		inactive	inactive	inactive	inactive			inactive		
O=S(=O)(O)C(F)(F)C(F)(F)C(F)(F)C(F)(F)C(F)(F)C(F)(F)C(F)(F)C(F)(F)C(F)(F)C(F)(F)F			inactive	inactive	inactive	inactive		inactive	inactive	132 µM (active) and 31.7 µM (active)		inactive		inactive
c1cnc2c(c1)ccc1cccnc12	inactive	161 µM (active)	inactive	inactive	inactive		inactive	inactive				inactive	158 µM (active)	inactive
O=C(Nc1cccc([N+](=O)[O-])c1)c1cc2ccccc2cc1O			inactive	inactive	inactive			inactive	inactive	48.1 µM (active)		inactive		inactive
O=C(NO)c1ccccc1	inactive		inactive	inactive	inactive	inactive	inactive			27.5 µM (active) and 26.7 µM (active)		inactive		inactive
CCOC(OCC)C(=O)c1ccccc1	inactive		inactive	inactive	inactive	inactive	inactive	inactive			32.2 µM (active)	inactive		inactive
C[N+](C)(CCCNS(=O)(=O)CCC(F)(F)C(F)(F)C(F)(F)C(F)(F)C(F)(F)C(F)(F)F)CC(=O)[O-]	inactive		inactive	inactive			inactive	inactive			0.0373 µM (active)	inactive		inactive
CC1=CC(=O)c2ccccc2C1=O	inactive		inactive	inactive	inactive			inactive	inactive			inactive		inactive
C=C(c1ccc(C(=O)O)cc1)c1cc2c(cc1C)C(C)(C)CCC2(C)C	inactive	2.11 µM (active)	inactive	inactive	inactive		inactive		inactive		31.2 µM (active)	inactive	16.9 µM (active)	
OCC(F)(F)C(F)(F)C(F)(F)C(F)(F)C(F)(F)C(F)(F)C(F)(F)C(F)(F)C(F)(F)C(F)(F)C(F)(F)F	inactive		inactive	inactive			inactive	inactive			62.3 µM (active)			
CCCCCC(C)OC(=O)COc1ccc(Cl)c2cccnc12 (centres undefined)	inactive		inactive	inactive		inactive		inactive						
CC(C)[C@@H]1CC[C@@H](C)C[C@H]1O	inactive		inactive	inactive	inactive	inactive		inactive						
CCOC(C)=O	inactive		inactive	inactive	inactive	inactive	inactive	inactive	inactive					
CCOC(=O)CN[C@@H](C(=O)N1CC[C@H]1C(=O)NCc1ccc(/C(N)=N/O)cc1)C1CCCCC1	inactive		inactive	inactive		inactive		inactive				inactive		inactive
CCO[Si](CCC1CCC2OC2C1)(OCC)OCC (centres undefined)	inactive		inactive	inactive	inactive	inactive	inactive	inactive	inactive					inactive
CC(=O)CC(C)C	inactive		inactive	inactive	inactive	inactive		inactive				inactive		
Cc1ccc(N=Nc2c(O)ccc3ccccc23)c(C)c1	inactive	2.55 µM (active)		inactive	inactive		inactive	inactive			6.5 µM (active)			
Nc1cc(Cl)c(-c2cc(Cl)c(N)cc2Cl)cc1Cl	inactive	2.96 µM (active)			inactive		inactive	inactive	inactive				11.1 µM (active)	inactive
Oc1cc2ccccc2cc1O	inactive		inactive	inactive	inactive		inactive	inactive	inactive					
C=CCOCC(CO)(CO)CO	inactive		inactive	inactive	inactive		inactive	inactive	inactive					inactive
NCc1cccc(CN)c1	inactive		inactive	inactive	inactive	inactive	inactive	inactive						
CC[N+](CC)(CC)Cc1ccccc1	inactive		inactive	inactive		inactive	inactive	inactive				inactive		inactive
NNc1nc(-c2ccc([N+](=O)[O-])cc2)cs1	inactive		inactive	inactive	inactive			inactive	inactive					inactive
C=CC(C)(CCC=C(C)C)OC(C)=O (centres undefined)	inactive		inactive	inactive	inactive	inactive	inactive	inactive	inactive					
CCC(C)c1nccnc1OC (centres undefined)	inactive		inactive	inactive	inactive	inactive	inactive	inactive				inactive		
